Results filed as inconclusive are left out. Entries that show only a call come without a potency. Active and inactive are the calls of the source. Calls follow the shape of the dose curve; as a rule, active = well fitted inhibition curve with a large enough effect; inconclusive = small, poorly fitted or top-dose-only effect, or effect the other way; inactive = flat fitted curve, though single readings scatter.
Potency is read from the fitted curve at half-maximal effect.

The nature of this assay: qHTS for Inhibitors of Plasmodium falciparum (GB4) proliferation (AID 504315). Also: nearly all actives have a fitted effect of over 50% in size. As to conditions: P. falciparum GB4 in erythrocytes, SYBR Green DNA, 72 h; series mostly up to 6.7 µM. The source says: Plasmodium falciparum is a virulent malarial parasite that kills 1-2 million people worldwide each year. Malaria not only inflicts tremendous suffering and morbidity on the human population, but has dramatically influenced the course of civilization with profound sociological and economic implications (Shah, S. 2010). Transmitted by mosquitoes, the sporozoite form of the parasite enters the blood stream to infect hepatocytes, where they become merozoites that infect red blood cells (erythrocytes). Within erythrocytes, merozoites begin a […] cycle of growth and division, after which the parasite is released to infect new red blood cells. Gametocytes, which form within erythrocytes as well, circulate in the bloodstream and are ingested by the mosquito, thereby completing the life cycle (see CDC website). To profile malarial lines for differential chemical responses and to identify inhibitors of malarial growth, an assay that measures P. falciparum growth and replication within erythrocytes was employed. This assay uses a DNA binding fluorescent dye (SYBR Green) to detect parasite DNA following cell lysis. Because mature erythrocytes lack DNA, only Plasmodium-derived DNA is detected. The P. falciparum line cp250, derived from a malarial isolate from Cambodia, (Mu, J., et al. 2010) was added to the panel of lines, Dd2, HB3, 7G8 and GB4 in this study. Laboratory of Assay Development and Screening Technology [ADST] and NIH Chemical Genomics Center [NCGC] Boston University, Chemistry Department, Center for Chemical Methodology and Library Development [CMLD-BU] NIH National Institute of Allergy and Infectious Diseases [NIAID]
ADST Assay Protocol Summary: The 1536-well SYBR Green viability assay was based on the method of Bennett et al (2004) and described previously in 1536-well format (Yuan J., et al. 2009). For screening 3 ul culture medium was dispensed into 1536 well black clear bottom plates (Aurora Biotechnologies) using a Multidrop Combi (Thermo Fisher Scientific Inc.), 23 nL compounds in DMSO were added by a pin transfer (Cleveland, P.H. and Koutz, P.J, 2005) using a pin tool-based delivery system (Kalypsys), and 5 ul of erythrocytes infected with P. falciparum one of five lines (cp250, Dd2, HB3, 7G8 or GB4, 0.3% parasitemia, 2.5% hematocrit final concentration) were added. The plates were incubated at 37C in a humidified incubator in 5% CO2 for 72 h, and 2 ul lysis buffer (20 mM Tris HCl, 10 mM EDTA, 0.16% saponin, 1.6% triton X, 10X SYBR Green I (supplied as 10,000X final concentration by Invitrogen) was added to each well. The plates were mixed for 25 sec with gentle shaking and incubated overnight at room temperature in the dark. The following morning, fluorescence intensity at 485(14) nm excitation and 535(25) nm emission wavelengths was measured on an EnVision (Perkin Elmer) plate reader. Plate reads were normalized relative to the control inhibitor (0.29 uM artemisinin) and vehicle (DMSO) wells present on each plate and then corrected by an algorithm using vehicle-only control plates at the beginning and end of the compound plate stack. References Shah, S. (2010). The Fever: how malaria has ruled humankind for 500,000 years. New York, Sarah Crichton Books. CDC web site, http://www.cdc.gov/malaria/about/biology/index.html Mu, J., Myers, R.A., Jiang, H., Liu, S., Ricklefs, S., Waisberg, M., Chotivanich, K., Wilairatana, P., Krudsood, S., White, N.J., et Plasmodium falciparum genome-wide scans for positive selection, recombination hot spots and resistance to antimalarial drugs Nature Genetics 2010, 42, pp 268-271 Bennett TN, Paguio, M., Gligorijevic, B., Seudieu, C., Kosar, A. D., Davidson, E., and Roepe, P. D. Novel, rapid, and inexpensive cell-based quantification of antimalarial drug efficacy Antimicrobial Agents Chemother. 2004, 48(5): pp 1807-10 Yuan J, Johnson RL, Huang RL, Wichterman J, Jiang HY, Hayton K, Fidock DA, Wellems TE, Inglese J, Austin CP, Su XZ. […]
A general note: qHTS replaces the single test concentration by a dilution series.
Turning to `COCCN1C(=O)N[C@@H](CCc2ccccc2)[C@H](C(=O)OC)[C@H]1C`, the Potency result is “inactive”.

Turning to `CC[C@H]1OC(c2ccccc2)[C@H](C)[C@H]2O[C@@H]2[C@@H]1C(=O)OC` (stereo not given in full), the Potency result is “inactive”.

In the case of `COC(=O)CC=C[C@@H](C)[C@H](OC)c1cc(OC)ccc1Br`, the Potency entry was “inactive”.

On to `C[C@H](NC(=O)N1CCc2nc(-c3ccccc3)c3c(c2C1)CO[C@@H](C)C3)c1ccccc1`, for which the Potency result is “inactive”.

Take `COCCN1C(=O)C2=C(C1=O)C1N(C)c3ccccc3[C@@]13C[C@@H](CO)N(C(C)=O)C3=N2` (stereo not given in full): the Potency result was “inactive”.

As to `Cc1cc2c(c(=O)o1)[C@H]1O[C@](c3ccsc3)(Cc3cc(C#N)ccc31)O2`, the Potency result was “inactive”.

In the case of `COc1ccc(-c2nc3c(c4c2C[C@H](c2ccccc2)OC4)CN(S(=O)(=O)c2ccc(NC(C)=O)cc2)CC3)c(C)c1`, the Potency result is “inactive”.

For the molecule `C#CCCCON=C1C[C@@H](O)[C@H](O)[C@H]2[C@@H]3C(=O)N(C4CCCCC4)C(=O)[C@@H]3CC[C@H]12`, the Potency result was “inactive”.

With `COc1ccc([C@]23Cc4ccccc4[C@H](O2)c2c(cc(C)n(Cc4ccccc4)c2=O)O3)cc1`, the Potency is 2130 nM (active).

As to `C=CCOC(=O)C1(C(NC(=O)OC)c2ccccc2)C(=O)Cc2ccccc21` (stereo not given), the Potency result is “inactive”.

`C=CCN1C(=O)C2(CC(C)=C[C@@H](C)O2)c2c(Br)cccc21` (stereo not given in full): the Potency result was “inactive”.

Take `CC(=CCO)CCO`: the Potency entry is “inactive”.

As for `CC(=O)OC[C@H]1O[C@@H](ON=C2C[C@@H](O)[C@@H](O)[C@@H]3[C@H]4C(=O)N(Cc5ccccc5)C(=O)[C@@H]4CC[C@@H]23)[C@H](OC(C)=O)[C@@H](OC(C)=O)[C@H]1OC(C)=O`, the Potency entry is “inactive”.

Consider `COC(=O)CCCC1=CC2=C(c3ccccc3)C(=O)C(C)(OC(=O)C3CCCC3)C(=O)C2=CN1Cc1ccc2c(c1)OCO2` (stereo not given), for which the Potency entry is “inactive”.

For the molecule `COC1=CC2C(=O)C(C(c3ccccc3)C2C)C1(O)c1cccc(OC)c1` (stereo not given), the Potency entry was “inactive”.

`C#CCCOC(=O)N1C2=NC(C(=O)OC)=C(C(=O)OC)[C@@H]3N(CC=C)c4ccccc4[C@]23C[C@H]1C(=O)OC`: the Potency entry was “inactive”.

Take `C=C(CC(=O)OC)C[C@]1(CC(=O)OC)CC2(CC=C(C)C)C(=O)C(C(=O)c3ccccc3)=C(OC(=O)c3ccc(Br)cc3)C(CC=C(C)C)(C1)C2=O` (stereo not given in full): the Potency result is “inactive”.

In the case of `COC(=O)C1=C(C)N(Cc2ccccc2)C(=NCc2cc(OC)c(OC)c(OC)c2)NC1CCc1ccccc1` (stereo not given), the Potency was 849 nM (active).

Turning to `COC(=O)N[C@@H](CCc1ccccc1)[C@]1(C(C)=O)CCCC1=O`, the Potency entry was “inactive”.

Consider `O=C1CCC=C1C(O)c1ccc2c(c1)OCO2` (stereo not given), for which the Potency entry was “inactive”.

As to `COCC=CC1=CC2=CC(=O)C(C)(OC(=O)c3cnc4ccccc4n3)C(=O)C2=CN1CC(C)C` (stereo not given), the Potency entry was “inactive”.

Take `CCCCC1=CC2=C(c3ccco3)C(=O)C(C)(OC(=O)c3ccc(OC)cc3)C(=O)C2=CN1Cc1ccccc1` (stereo not given): the Potency result was “inactive”.

`COc1cccc2c1C1(CCCCC1)CC2NC(=O)C(F)(F)F` (stereo not given): the Potency result is “inactive”.

For the molecule `C=C(CO[C@@H]1C=C[C@@H](c2ccccc2)O[C@@H]1CO)c1ccccc1`, the Potency result was “inactive”.

For `CC=COC(=O)N[C@@H](c1ccccc1)[C@]1(C(=O)OC)CCCC1=O`, the Potency entry was “inactive”.

As to `O=C1[C@@H]2[C@H]3[C@H](O)[C@H](O)CC(=NOC[C@@H](O)COCc4ccco4)[C@H]3CC[C@H]2C(=O)N1c1ccc(F)cc1F`, the Potency entry is “inactive”.

With `CC(C)[C@@H](OCc1ccccc1)[C@H](C)C=NOC[C@@H](C)[C@H](OCc1ccccc1)C(C)C`, the Potency entry was “inactive”.

As to `CC1(OC(=O)C2CCCC2)C(=O)C=C2C=C(c3ccsc3)N(Cc3ccc4c(c3)OCO4)C=C2C1=O` (stereo not given), the Potency result was “inactive”.

Regarding `COC(=O)C1=C(C(=O)OC)[C@@H]2Nc3ccccc3[C@@]23C[C@@H](C(=O)OC)N(C(=O)Nc2ccccc2F)C3=N1`, the Potency result was “inactive”.

Regarding `COc1ccc(O[C@H]2C=C[C@@H](c3ccccc3)O[C@H]2COC(=O)CCC(C)=NO[C@@H]2O[C@H](COC(C)=O)[C@@H](OC(C)=O)[C@H](OC(C)=O)[C@@H]2OC(C)=O)cc1`, the Potency entry is “inactive”.

On to `CCN1C(=S)NC(c2cccc(F)c2)C(C(=O)OC)=C1C` (stereo not given), for which the Potency entry is “inactive”.

As to `C=CCNC(=O)N1CCc2nc(-c3ccc(OC)cc3C)c3c(c2C1)CO[C@@H](c1ccccc1)C3`, the Potency result is “inactive”.

Consider `COc1ccc2c(c1)O[C@@H](c1cccc(C(F)(F)F)c1)[C@H](OC(=O)Nc1ccc(OC(F)F)cc1)C2=O`, for which the Potency entry is “inactive”.

On to `CCOC(=O)CCN1C(=O)[C@@H]2[C@H]3[C@H](O)[C@H](O)CC(=NNC(=O)OCc4ccccc4)[C@@H]3CC[C@H]2C1=O`, for which the Potency entry is “inactive”.

As for `O=C(NN=C1C[C@@H](O)[C@H](O)[C@H]2[C@@H]3C(=O)N(C4CCCCC4)C(=O)[C@@H]3CC[C@H]12)OCc1ccccc1`, the Potency entry is “inactive”.

Consider `COC(=O)N[C@H](CC(C)=O)c1cccs1`, for which the Potency entry was “inactive”.

As for `COC1=C[C@H](C(=O)NCCOC(C)=O)[C@@]2(C)Cc3ccccc3[C@@H]2CC1=O`, the Potency result is “inactive”.

On to `C=CC[C@@H]1C=C[C@@H](OC(=O)OCC)[C@@H](COC(=O)OCC)O1`, for which the Potency entry was “inactive”.

Turning to `CC#CCC1(C(=O)OC)C(=O)NC[C@H]1c1ccccc1` (stereo not given in full), the Potency entry is “inactive”.

Take `COC[C@H]1O[C@]2(c3ccccc3)CO[C@@H]1[C@@H](C=Cc1ccccc1)C2`: the Potency result was “inactive”.

These data come from PubChem BioAssay (NCATS).
